From PubChem BioAssay (NCATS)
Inconclusive results are not listed. Active and inactive are the calls of the source. Unless noted, calls come from the whole dose curve; as a rule, active = well fitted curve in the direction sought with a large enough effect; inconclusive = small, poorly fitted or top-dose-only effect, or another doubt; inactive = no such curve, though single readings can be large; an effect the other way counts as inactive or inconclusive. Where a SMILES comes first, the peptide text is derived from it. Bridges are numbered along the chain shown (N, C = ends). [ ]: non-standard residue; d: D form. hArg = N=C(N)NCCCC[C@H](N)C(=O)O; Mpa = O=C(O)CCS

Columns and labels:
[1] = qHTS to identify inhibitors of the type 1 interferon - major histocompatibility complex class I in skeletal muscle: primary screen against the NCATS Pharmaceutical Collection (AID 1347407); settings: human skeletal muscle cells, IFN-b-induced MHC-I HiBiT luminescence, 24 h; series mostly up to 45.9 µM;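 note: luminescence of HiBiT knocked into endogenous HLA-B as interferon-induced MHC class I level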
How it was run: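 Luminescence from HiBiT-tagged endogenous HLA-B*08:01 served as the read-out of IFN-beta-induced MHC class I in CRISPR-engineered C25cl48 myoblasts. Cells received 4 ng/ml IFN-beta plus compound (high final 46 uM, […]) for 24 h.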

[2] = target: Protein phosphatase 1D (Homo sapiens) (UniProt O15297); assay: RapidFire Mass Spectrometry qHTS Assay for Modulators of WT P53-Induced Phosphatase 1 (WIP1) (AID 1347424); settings: WIP1 dephosphorylation of phosphopeptide, RapidFire MS; series mostly up to 63 µM;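 note: amount of dephosphorylated VEPPL-S-QETFS peptide product formed by WIP1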
Chain of Protein phosphatase 1D (Homo sapiens) (O15297 whole entry, looked up): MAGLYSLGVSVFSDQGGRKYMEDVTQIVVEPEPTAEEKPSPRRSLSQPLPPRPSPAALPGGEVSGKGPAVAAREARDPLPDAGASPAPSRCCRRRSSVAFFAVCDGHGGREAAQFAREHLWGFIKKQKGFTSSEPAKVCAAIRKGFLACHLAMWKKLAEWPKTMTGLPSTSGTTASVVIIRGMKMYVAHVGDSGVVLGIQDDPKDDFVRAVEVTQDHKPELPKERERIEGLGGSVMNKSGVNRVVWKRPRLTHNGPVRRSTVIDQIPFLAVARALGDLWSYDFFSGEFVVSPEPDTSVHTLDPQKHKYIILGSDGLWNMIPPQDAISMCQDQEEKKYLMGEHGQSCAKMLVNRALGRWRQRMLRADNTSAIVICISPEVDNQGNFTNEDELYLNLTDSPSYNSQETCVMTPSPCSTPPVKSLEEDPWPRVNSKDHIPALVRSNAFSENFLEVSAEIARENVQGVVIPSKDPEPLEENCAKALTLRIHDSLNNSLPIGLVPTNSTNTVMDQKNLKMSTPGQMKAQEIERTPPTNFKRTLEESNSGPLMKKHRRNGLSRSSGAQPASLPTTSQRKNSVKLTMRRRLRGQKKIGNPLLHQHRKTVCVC
How it was run: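 WIP1 (10 nM final) was preincubated 1 h at room temperature with compounds in Tris-HCl pH 7.5, 30 mM MgCl2, TCEP, EGTA, BSA; 2 uM VEPPL-pS-QETFS phosphopeptide was added for 5 min, quenched with formic acid, and dephosphorylated product quantified by RapidFire MS.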

[3] = target: Protein phosphatase 1D (Homo sapiens) (UniProt O15297); assay: Rhodamine-PBP qHTS Assay for Modulators of WT P53-Induced Phosphatase 1 (WIP1) (AID 1347425); settings: recombinant WIP1, Rhodamine-PBP phosphate fluorescence, real-time; series mostly up to 57.5 µM
How it was run: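 5 nM WIP1 + 10 uM Rh-PBP, 50 mM Tris pH 7.5, 30 mM MgCl2, 1 mM TCEP, 0.1 mM EGTA, BSA; cpds pinned, 1 hr RT; + 10 uM phosphopeptide; fluorescence 1-min reads x 11 min; delta = f1 - f0.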

[4] = target: Calcium and integrin-binding protein 1 (Homo sapiens) (UniProt Q99828); assay: Primary qHTS for Identification of Calcium Integrin Binding Protein 1 (CIB1) Competitor (AID 1508620); settings: CIB1-GST / FITC-alphaIIb peptide fluorescence polarization; series mostly up to 114 µM;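 note: GST tagged CIB1 binding a fluorescein labelled alphaIIb integrin peptide tracer; top concentration of the series differs between compounds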
Chain of Calcium and integrin-binding protein 1 (Homo sapiens) (Q99828 whole entry, looked up): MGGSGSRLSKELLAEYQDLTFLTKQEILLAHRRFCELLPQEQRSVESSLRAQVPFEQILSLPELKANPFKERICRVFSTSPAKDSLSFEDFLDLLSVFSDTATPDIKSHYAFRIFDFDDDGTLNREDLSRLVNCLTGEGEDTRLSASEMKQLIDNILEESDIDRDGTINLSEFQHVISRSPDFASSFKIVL
How it was run: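 Fluorescence polarization competition: CIB1-GST (1 uM final) preincubated with compound 15 min at room temperature, then FITC-labeled alphaIIb peptide (100 nM final) added for another 15 min. Polarization read at Ex 480/Em 540.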

[5] = A High-Content qHTS Against Drug Library for the Identification of Small Molecules that Inhibit DYT1 Early Onset Primary Dystonia-Associated Cell Pathology (AID 1645839; calls by dose curve); settings: HEK293 Flp-In EGFP-delE TorsinA, punctate imaging, 48 h; series mostly up to 46.1 µM
How it was run: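 Readout: %pathology, the punctate EGFP-TorsinA distribution from imaging, as the primary channel and cell count as the toxicity counterscreen. HEK293 Flp-In cells expressing delE TorsinA were induced with tetracycline and treated with compound for 48 h.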

[6] = target: Cytochrome P450 2D6 (Homo sapiens) (UniProt P10635); assay: Cytochrome P450 family 2 subfamily D member 6 (CYP2D6) small molecule antagonists: luciferase biochemical (cell-free) qHTS assay (AID 1645840; active = well fitted curve in the direction sought with a large enough effect in the repeat runs; an effect the other way counts as inactive or inconclusive; note: nearly all actives have a fitted effect of over 55% in size; note: potency is the fitted concentration of half-maximal effect); settings: P450-Glo CYP2D6 enzyme, luciferin luminescence, 1 h; series mostly up to 57.4 µM
Chain of Cytochrome P450 2D6 (Homo sapiens) (P10635 whole entry, looked up): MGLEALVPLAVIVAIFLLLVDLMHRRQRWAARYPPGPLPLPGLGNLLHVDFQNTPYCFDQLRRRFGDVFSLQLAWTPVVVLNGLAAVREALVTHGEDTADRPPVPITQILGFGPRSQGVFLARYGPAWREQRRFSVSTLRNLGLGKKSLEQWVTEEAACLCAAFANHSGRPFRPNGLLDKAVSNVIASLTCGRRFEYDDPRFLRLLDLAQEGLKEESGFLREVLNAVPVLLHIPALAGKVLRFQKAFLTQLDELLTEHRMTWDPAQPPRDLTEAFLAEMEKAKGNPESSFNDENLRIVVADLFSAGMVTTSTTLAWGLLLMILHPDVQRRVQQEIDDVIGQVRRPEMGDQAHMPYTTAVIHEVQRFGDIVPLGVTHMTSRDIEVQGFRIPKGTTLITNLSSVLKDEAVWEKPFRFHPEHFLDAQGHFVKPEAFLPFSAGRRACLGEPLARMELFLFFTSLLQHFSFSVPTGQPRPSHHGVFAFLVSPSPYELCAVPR
How it was run: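 P450-Glo luminescent screen: recombinant CYP2D6 enzyme–proluciferin substrate mix preincubated with compound 10 min at room temperature, then NADPH regeneration added for 1 h at room temperature. Detection reagent added for 20 min; luciferin light read as relative luminescence units.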

[7] = Primary qHTS for inhibitors of La Crosse Virus (LACV) - induced cell death in SH-SY5Y cells (AID 1508616); settings: SH-SY5Y LACV cytopathicity rescue, ATP luminescence, 6 d; series mostly up to 4.29 µM;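 note: top concentration of the series differs between compounds; higher means more rescue of cells from virus-induced death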
How it was run: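 Protection against LACV-induced cell death is scored in SH-SY5Y cells exposed to compounds and virus (0.01 MOI) for 6 days. Data normalized to virus-infected DMSO wells and virus-free DMSO wells.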

[8] = Counterscreen qHTS for small molecule stabilizers of the endoplasmic reticulum resident proteome: GLuc-NoTag assay (AID 1508627); settings: Gaussia luciferase NoTag secretion counterscreen, luminescence, thapsigargin 100 nM for final 4 h; series mostly up to 76.4 µM;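 note: SH-SY5Y cells given compound then 100 nM thapsigargin to empty ER calcium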
How it was run: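 SH-SY5Y cells stably expressing constitutively secreted GLuc (no SERCaMP tag) were pre-incubated 5 h, treated with compound for 19 h, then 100 nM thapsigargin for 4 h at 37C; medium GLuc read by coelenterazine luminescence.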

[9] = Confirmatory qHTS for small molecule stabilizers of the endoplasmic reticulum resident proteome: Secreted ER Calcium Modulated Protein (SERCaMP) assay (AID 1508628); settings: SERCaMP secreted luciferase ER calcium/proteostasis reporter; series mostly up to 76.3 µM; note: nearly all actives have a fitted effect of over 40% in size; note: potency is the fitted concentration of half-maximal effect
How it was run: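 SH-SY5Y cells stably expressing GLuc-SERCaMP, treated 16 h with compound (primary 1.53, 7.67, 38.3 uM; confirmation 11 concentrations, up to 76.6 uM), then 100 nM thapsigargin for 4 h. Secreted Gaussia luciferase in medium read by coelenterazine luminescence.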

[10] = Primary qHTS for small molecule stabilizers of the endoplasmic reticulum resident proteome: Secreted ER Calcium Modulated Protein (SERCaMP) assay (AID 1508630); settings: SH-SY5Y GLuc-SERCaMP (Gaussia luciferase released on ER calcium loss) secretion, thapsigargin, luminescence; series mostly up to 38.4 µM
How it was run: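 GLuc-SERCaMP-expressing SH-SY5Y cells, pretreated 16 h with compound, are challenged with thapsigargin to empty ER calcium stores; after 4 h, coelenterazine is added directly to the medium and luminescence is imaged.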

[11] = target: Calcium and integrin-binding protein 1 (Homo sapiens) (UniProt Q99828); assay: Confirmatory qHTS for Identification of Calcium Integrin Binding Protein 1 (CIB1) Competitor (AID 1508617); settings: CIB1 binding competition assay, biochemical qHTS; series mostly up to 114 µM; note: nearly all actives have a fitted effect of over 65% in size
How it was run: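 Confirmatory qHTS measures displacement of a FITC-alphaIIb peptide (100 nM) from CIB1-GST (1 uM) by fluorescence polarization. Calcium-containing HEPES buffer, pH 7.4; two 15 min room-temperature incubations.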

Measured: Potency

Cc1cc(=O)[nH]c(=S)[nH]1
inactive: [1] | [2] | [3] | [4] | [5] | [6]

O=C(O)CCC(=O)O
inactive: [1] | [2] | [3] | [7] | [5] | [6]

NS(=O)(=O)c1ccc(C(=O)O)cc1
inactive: [1] | [2] | [3] | [4] | [5] | [6]

Cc1ccc2c(c1)c1c3n2CCNC3CCC1 (centres undefined)
not listed: [5] | [6] | [7] | [11]
inactive: all other assays above

CC1(C)S[C@@H]2[C@H](NC(=O)C(C(=O)O)c3ccccc3)C(=O)N2[C@H]1C(=O)O (some centres undefined)
inactive: [1] | [2] | [7] | [4] | [5] | [6]

O=C1c2ccccc2S(=O)(=O)N1CCCCN1CCN(c2ncccn2)CC1
inactive: [1] | [2] | [7] | [4] | [10] | [5]
active: [6] 871 nM

O=C(O)Cc1ccc(CCNS(=O)(=O)c2ccc(Cl)cc2)cc1
not listed: [1] | [4] | [8] | [9]
inactive: all other assays above

CCCCCCCCCCCCCCCCN
inactive: [1] | [2] | [4] | [10] | [5] | [6]

COc1ccccc1Oc1c(NS(=O)(=O)c2ccc(C(C)(C)C)cc2)nc(-c2ncccn2)nc1OCCO
inactive: [1] | [2] | [7] | [4] | [10] | [6]

CC(=O)Oc1cccc(C)c1
inactive: [1] | [2] | [7] | [4] | [5] | [6]

CC[C@]12CCCN3CCc4c(n(c5ccccc45)[C@@](O)(C(=O)OC)C1)[C@@H]32
active: [6] 11000 nM
inactive: [1] | [2] | [7] | [4] | [10] | [5]

O=C(O)[C@@H]1[C@H]2C[C@H]3c4[nH]c5ccccc5c4CCN3C[C@@H]2CC[C@@H]1O
inactive: [1] | [3] | [7] | [10] | [5]
active: [6] 977 nM

O=C(O)c1ccccc1OP(=O)(O)O
inactive: [1] | [2] | [7] | [4] | [5] | [6]

CC(C)=CCC/C(C)=C/CO
inactive: [2] | [3] | [7] | [4] | [10] | [5]

O=C1c2ccccc2C(=O)C1c1ccc(Br)cc1
inactive: [1] | [7] | [4] | [10] | [5] | [6]

NS(=O)(=O)c1cc(-c2nn[nH]n2)c(NCc2cccs2)cc1Cl
not listed: [3] | [8] | [9] | [11]
inactive: all other assays above

Nc1ccc(S(=O)(=O)c2ccc(N)cc2)cc1
inactive: [1] | [2] | [7] | [5] | [6]

NC(=O)[C@@H]1CSSCCC(=O)N[C@@H](CCCCN=C(N)N)C(=O)NCC(=O)N[C@@H](CC(=O)O)C(=O)N[C@@H](Cc2c[nH]c3ccccc23)C(=O)N2CCC[C@H]2C(=O)N1 ([Mpa][hArg]GDWPC-NH2; disulfide 1-7)
inactive: [1] | [2] | [7] | [4] | [5] | [6]

Cc1[nH]c(C)c(Cl)c(=O)c1Cl
not listed: [3] | [8] | [9] | [11]
inactive: all other assays above

CCN(CC)CC1CCCCN1CC(=O)N1c2ccccc2C(=O)Nc2cccnc21 (centres undefined)
not listed: [3] | [8] | [9] | [11]
inactive: all other assays above

Cn1c(=O)c2c(ncn2CCO)n(C)c1=O
not listed: [2] | [8] | [9] | [11]
inactive: all other assays above

CC1(C)S[C@@H]2[C@H](N=CN3CCCCCC3)C(=O)N2[C@H]1C(=O)O
inactive: [1] | [2] | [7] | [4] | [5] | [6]

C=CCN1C[C@H](C(=O)N(CCCN(C)C)C(=O)NCC)C[C@@H]2c3cccc4[nH]cc(c34)C[C@H]21
inactive: [1] | [2] | [7] | [4] | [10] | [5]
active: [6] 1550 nM

OCC(O)CS (centres undefined)
inactive: [1] | [2] | [7] | [4] | [5] | [6]

O=C1C(c2[nH]c3ccccc3c2O)=Nc2ccccc21
inactive: [1] | [2] | [7] | [4] | [5] | [6]

OC(CCN1CCCC1)(c1ccccc1)C1CCCCC1 (centres undefined)
active: [9] 3980 nM
inactive: [1] | [3] | [7] | [5]

NC(=O)N[C@@H](CCC(=O)O)C(=O)O
inactive: [1] | [2] | [4] | [5] | [6]

CC(=O)N[C@@H](Cc1ccc(O)cc1)C(=O)O
inactive: [1] | [7] | [4] | [10] | [5] | [6]
